PBM binding z-score data for 40 sequences are collected here from the supplement of paper PMC6555819.

For the test, the system named is VDR:RXRa (NR concentration 270 nM, RXRa partner concentration 90 nM). In words: PBM binding z-score (relative to random genomic background probes); higher = stronger binding; sequences stand for … in GC…GCGATTGACAGCGTAGAATGAAGG
As to the method:
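Protein-binding microarray (Agilent 4x180K custom design, double-stranded 60-nt probes: 5' GC cap, 34-nt variable region, 24-nt constant primer region; full probe sequence given). Purified or IVT nuclear receptor:RXRα heterodimers (3:1 NR:RXRα, mostly 270:90 nM) or homodimers were incubated for 1 h in PBS with 2% milk and no ligand, then detected with Alexa488 antibodies. Fluorescence from o1-orientation probes (~5 replicates averaged) was converted to z-scores against 500 random hg19 background probes. Variable regions are seed direct-repeat (DR0–DR5) sites, all their single-nucleotide variants and half-site ablations.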
With GTACCAAGGTGGATAGGTCGTTGATGAGTAGGCG, the PBM binding z-score was -0.168.
Turning to ATATGTAGGTCACATCCGGGTCATTCAGGCTATG, the PBM binding z-score was determined as 6.03.
For GGAACGAGGGCGAGTTGATAGCAGAGTTTGATGG, the PBM binding z-score was -0.000397.
Sequence ATCTCTAGGTAAGACTCAGTTTAGTGAAGAACGC returned a PBM binding z-score of 0.468.
CCGACTGAGGCATAAGGTTACCATAAGCCAGCCC: the PBM binding z-score is 0.114.
With AGAACGAGGGCAATGAATTGATAGCACGGGTGGC, the PBM binding z-score was found to be 0.305.
In turn, CCGACTGGGGCAAAGGTTATCATACTCAGTACGA registered a PBM binding z-score of 1.46.
With TCGAGTAGGTTAGTCGGGGCATTCAACCAACATA, the PBM binding z-score amounted to 2.31.
TCTCGGAGGACACGAAAGGTCAGATCTCGACATC came in with a PBM binding z-score of 3.38.
With CATACAGGGTCAGCTAGGCCAAAGTAGGGACGGC, the PBM binding z-score came to 4.73.
In the case of ACTAGCAGGCCAAGTGTGGGTCACTCAAACAAAG, the PBM binding z-score is 0.53.
AGAATGAGGTTATACGTAGATCAGGCAAGAAAGT displayed a PBM binding z-score of 1.46.
CCAGACCGGTGAGAAGGTAACTCAGCCTCGATTA displayed a PBM binding z-score of -0.163.
Turning to CGAACGTGGGCATGAGTTGATAGCAAATGCCGAT, the PBM binding z-score was -0.7.
TCTATTAGTTGAAGGGCAACCGTCGAGTCCGTTT registered a PBM binding z-score of 0.884.
As for CCTACTGGGGCATCAGGTCATTGATATCAACGTT, the figure is 1.85.
Take TCATATAGGGAAAGGTGAAAGTCGAACGATATGA: the PBM binding z-score came to 0.965.
CCTCGGAGGACAGCAGGTCAGAGCTGTCCGCTTT: the PBM binding z-score is -0.115.
Under CAAACTAGGTCACCAAAGGTCAAAGTCGAATGAC stands 6.93; under TCATATAGGTAAATGCTAGGTGAACGTCCGATCT, 0.914.
Under CAAACTAGGTCACGAAAGGTCGAAGTCGAATGAC stands 5.72.
GTACCAAGGTGAATAGGTCGTTGCTGAGTAGGCG showed a PBM binding z-score of 0.644.
On to GCGACTGGGGCATCCGCAGGTTACCATAACTTAA, for which the PBM binding z-score is -0.12.
CGTCCAAGGTCAATGATAGGTCAGTGAAAGCATT came in with a PBM binding z-score of 5.02.
Under ACTAGCAGACCAAGTTTGGGTCACTCAAACAAAG stands 0.245; under ATCGAAAGGTCGAAGTGAGTATAGAGAAAGGGAA, 2.7; under CCGACTGGGGCAAAGGTTACCGTACTCAGTACGA, 1.39.
Sequence CCTACTGGGCCATCAGGTCAATGATATCAACGTT registered a PBM binding z-score of 1.4.
Under TAGCCTAGGTCATGGGCCAGCATACCACGCGAAC stands 1.68.
TCTTGTCGATCAAAGGTTAAGAAAGCCGAAGCCT showed a PBM binding z-score of 1.27.
As for CCTACTGGGCCAAGGTCATTCATCAGTCAAAGCA, the PBM binding z-score was 3.55.
For GCTAGCAGGCCAATTGGGTCACTCAATGACGGGC, the PBM binding z-score is 0.89.
In turn, ACTCGCAGGCCAAGGGTCACTCAAGATTAGTCCG returned a PBM binding z-score of 2.89.
Under CGTACAAGGTCAATGCTAGGTCAGTGAAAGCATT stands 5.24; under CAAACTAGGTCAAGAGGTCACAGTCCGCTTCCCG, 5.92.
CAAACTAGGTCCAAGGTCAAAGTCGAGCCAACCA had a PBM binding z-score of 4.04.
As for TCTGCTCGGTCAGTTGGTCAGCTAACGAGCTGCC, the PBM binding z-score is -0.549.
As for CCTAGCAGGCCAGGGTTACTCAAGCATTTCGCTT, the figure is -0.412.
As for CTACCGAGGTGAACAAGGTCGTTGATTACTATTC, the PBM binding z-score is 6.42.
With AGAATCAGGTTACCAAAGATCAGGGAAACGCTTG, the PBM binding z-score is -0.0357.
